Assay results reported in article PMC4552634, “A New Set of Chemical Starting Points with Plasmodium falciparum Transmission-Blocking Potential for Antimalarial Drug Discovery” (PLoS ONE, 2015).
Screen size: about 13,000 compounds; about 3,200 (25%) showed an effect of 50% or more. The list shows a part of the results.

System: P. falciparum stage V gametocytes
Design: BacTiter-Glo ATP luminescence viability of purified stage V gametocytes in 384-well plates, per cent inhibition versus DMSO
Conditions: 48 h, 5 µM; inhibitor

Structure (SMILES) | % Inhibition [%]
CCCN1CCN(CC(O)CNC(=O)Nc2ccc(Cl)cc2)CC1 (stereo not drawn) [TCMDC-134645] | -0.7262
CC1CCCCN1S(=O)(=O)c1ccc(NC(=O)c2cc(-c3ccccc3O)n[nH]2)cc1 (stereo not drawn) [TCMDC-125855] | -44.79
CCc1nn2c(Nc3ccncc3)cc(C)nc2c1-c1ccccc1 [TCMDC-124917] | 106.8
CC[C@H]1CN2CC[C@H]1C[C@H]2[C@H](O)c1cc(-c2cccc(Cl)c2)nc2ccc(OC)cc12 [TCMDC-141215] | 86
CCc1ccc(Cc2cnc3nc(N)nc(N)c3c2C)cc1 [TCMDC-137686] | 14.74
Nc1cc(-c2cccc(Cl)c2)nn1-c1ccnc2cc(Cl)ccc12 [TCMDC-134027] | -29.85
COc1ccc2nccc([C@@H](O)CN3CCC(NCc4ccc5nsnc5c4)CC3)c2c1 [TCMDC-140928] | 4.203
COc1cccc(Nc2nc(C)cc(NCc3ccc(-c4c(C)noc4C)cc3)n2)c1 [TCMDC-133451] | 9.249
Cc1ccc(NC(=O)c2ccc3ncccc3c2)cc1OC1CCN(Cc2ccc(F)cc2)C1 (stereo not drawn) [TCMDC-133759] | -2.086
NCC(NC(=O)c1ccc(-c2c[nH]c3ncccc23)s1)c1ccccc1 (stereo not drawn) [TCMDC-134154] | -44.12
COc1ccc(N2CCN(CCCCNC(=O)c3ccc(NC(=O)c4ccc(Cl)c(Cl)c4)cc3)CC2)c(OC)c1 [TCMDC-138159] | 58.71
Cc1ccc(Cn2nc(Cl)c(N3CCNCC3)cc2=O)cc1NC(=O)Nc1ccc(-c2ccccc2)cc1 [TCMDC-141698] | 114.4
Cc1cccc2[nH]c(-c3cccc(-c4ccc(CN5CCCC5CN)cc4)c3)nc12 (stereo not drawn) [TCMDC-132991] | 36.61
Nc1c(Cl)cc(C(O)CNCCCCCCOCCc2ccc(CO)s2)cc1Cl (stereo not drawn) [TCMDC-132092] | 55.37
CC1(C)N=C(N)N=C(N)N1OCc1cc(Cl)c(Cl)cc1CON1C(N)=NC(N)=NC1(C)C [TCMDC-131611] | -27.6
CCCc1ccc(N2C(N)=NC(N)=NC2(C)C)cc1 [TCMDC-137706] | 5.239
O=C(Nc1cccc(C(F)(F)F)c1)c1cccc(S(=O)(=O)NCC2CCCN2CC2CCCCC2)c1 (stereo not drawn) [TCMDC-133687] | -58.72
OC(CNc1ccnc(Nc2cccc(Cl)c2)n1)c1ccc(C(F)(F)F)cc1 (stereo not drawn) [TCMDC-136596] | -49.28
CC(C)c1cccc(OCC2CCN(c3ccc(C(=O)Nc4ccccc4)cn3)CC2)c1 [TCMDC-134261] | 7.313
O=C(NCCCCN1CCC(c2ccc3ccccc3c2)CC1)c1ccc(NC(=O)c2ccc(Cl)cc2)cc1 [TCMDC-138378] | -9.216
COc1cccc(Nc2nccc(NCC(O)c3cccc(C(F)(F)F)c3)n2)c1 (stereo not drawn) [TCMDC-136584] | 27.05

Structure (SMILES) | % Inhibition [%]
CC(C)CC(C)NC(=O)C1Cc2c([nH]c3ccc(F)cc23)C2(CCN(Cc3ccccc3)CC2)N1 (stereo not drawn) [TCMDC-141304] | -71.76
NC(=O)c1ccc(C(=O)Nc2cccc(-c3cccc(-c4nc5ccc(C(F)(F)F)cc5[nH]4)c3)c2)cc1 [TCMDC-132191] | 5.838
CC(Cc1ccc(OCCCCOc2ccccc2)cc1)NCCc1ccccc1Cl (stereo not drawn) [TCMDC-140019] | 97.11
Oc1ccccc1CNCC(O)c1cccc(C(F)(F)F)c1 (stereo not drawn) [TCMDC-140303] | 18.18
COc1cc(F)c2ncc(F)c(CCN3C[C@H](CNCc4ccc5c(n4)NC(=O)CS5)[C@H](O)C3)c2c1 [TCMDC-136333] | 73.35
COc1cc(NC(=O)/C=C/c2cccc3cc[nH]c23)ccc1OCCN(C(C)C)C(C)C [TCMDC-139962] | 14.04
COCCNCC(O)Cn1c2ccc(Cl)cc2c2cc(Cl)ccc21 (stereo not drawn) [TCMDC-123535] | 54.28
CN(C)CCNC(=O)NC1CN(c2ncnc3cc(-c4ccccc4)sc23)C1 [TCMDC-134388] | -2.865
Cc1c(F)cc(C(=O)NC2CC2)cc1-c1ccc2c(c1)c(C)nn2S(=O)(=O)c1cccs1 [TCMDC-135260] | 59.41
Cc1ccc2c(C3=CCN(CCCCC4(C)C(=O)Nc5c(F)cccc54)CC3)c(C)[nH]c2c1 (stereo not drawn) [TCMDC-141005] | 12.05
COCCNCc1ccc(-c2ccc(CNc3ccc4ncccc4c3)cc2)cc1 [TCMDC-140723] | 92.65
COc1cc2ncnc(Nc3ccc(Br)c(Cl)c3)c2cc1OC [TCMDC-131909] | 14.07
CCCCc1ccc(-c2ccc(-c3c(C)[nH]c(C)c(Br)c3=O)cn2)cc1 [TCMDC-135687] | 10.67
CN1CCC(C(=O)Nc2cccc(-c3ccc(-c4nc5ccc(F)cc5[nH]4)cc3)c2)CC1 [TCMDC-132185] | 12.21
O=C(CCN(Cc1ccco1)c1nc(-c2ccc(F)cc2)nc2ccccc12)NC1CC1 [TCMDC-124785] | -4.08
O=C(C(=O)c1ccc(Nc2ccnc3cc(-c4ccccn4)ccc23)cc1)c1ccccc1 [TCMDC-138204] | -8.545
CCC1(C)CC(CCNCc2ccccc2O)(c2ccccc2OC)CCO1 (stereo not drawn) [TCMDC-125080] | 19.87
CN1CCN(c2ncnc3ccc(NC(=O)Nc4ccc(Cl)c(Cl)c4)cc23)CC1 [TCMDC-139439] | 21.32
C=Cc1c(C2CCN(CCCCNC(=O)c3ccc(-c4ccc(C#N)cc4)cc3)CC2)ccc2c1CCCC2 [TCMDC-135273] | 38.74
COc1ccc(-c2cncc(-c3ccc(OC)c(OC)c3)n2)cc1OC [TCMDC-138247] | 25.57
CCOC(=O)c1c(CCc2ccc(C(F)(F)F)cc2)nc2c(c1-c1ccc(C(=O)N[C@@H](C)c3ccncc3)cc1)C(=O)N1CCC[C@@H]21 [TCMDC-138612] | 6.02
